Experimental data as given in PubChem BioAssay (NCATS).
Several values for one entry are separate records, joined by “and”; a condition that tells them apart may be missing. Equal entries are not always repeated. Inconclusive results are not listed. Some structures have more than one record in an assay (separate samples or runs), and their calls can disagree. Activity calls are given as the source filed them. Unless noted, the call rests on the fitted dose curve; in most records, active means well fitted curve in the direction sought with a large enough effect; inconclusive means small, poorly fitted or top-dose-only effect, or another doubt; inactive means no such curve, though single readings can be large; an effect the other way counts as inactive or inconclusive.

Columns and labels:
[1] = biological target: Beta-2 adrenergic receptor (Homo sapiens) (UniProt P07550); assay: qHTS validation assay of beta-arrestin-biased ligands of beta2-adrenergic receptor (AID 485366); further: 0% is about no effect
Chain of Beta-2 adrenergic receptor (Homo sapiens) (P07550 whole entry, looked up): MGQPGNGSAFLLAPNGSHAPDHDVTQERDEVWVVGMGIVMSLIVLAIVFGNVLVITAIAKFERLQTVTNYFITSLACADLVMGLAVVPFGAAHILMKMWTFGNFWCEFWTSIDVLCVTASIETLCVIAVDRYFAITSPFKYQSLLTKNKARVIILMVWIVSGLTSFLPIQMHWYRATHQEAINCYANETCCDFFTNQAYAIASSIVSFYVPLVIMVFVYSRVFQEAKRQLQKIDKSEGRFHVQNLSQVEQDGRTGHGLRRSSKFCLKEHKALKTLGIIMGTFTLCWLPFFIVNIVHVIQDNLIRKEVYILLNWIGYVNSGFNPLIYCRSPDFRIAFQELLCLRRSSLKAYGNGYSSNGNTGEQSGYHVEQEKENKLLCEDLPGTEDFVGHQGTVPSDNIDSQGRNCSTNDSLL
Method in brief: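 Screening used a titration range of up to 46 microM in a beta-arrestin recruitment Tango luciferase assay. Cells in 1% FBS medium were treated 18 hr at 37 degrees C, and luminescence was normalized to %Activity.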

[2] = biological target: ATP-dependent 6-phosphofructokinase (Trypanosoma brucei brucei) (UniProt O15648); assay: qHTS Validation Assay to Find Inhibitors of T. brucei phosphofructokinase (AID 485368); further: potency means the concentration at half of the fitted maximal effect
Chain of ATP-dependent 6-phosphofructokinase (Trypanosoma brucei brucei) (O15648 whole entry, looked up): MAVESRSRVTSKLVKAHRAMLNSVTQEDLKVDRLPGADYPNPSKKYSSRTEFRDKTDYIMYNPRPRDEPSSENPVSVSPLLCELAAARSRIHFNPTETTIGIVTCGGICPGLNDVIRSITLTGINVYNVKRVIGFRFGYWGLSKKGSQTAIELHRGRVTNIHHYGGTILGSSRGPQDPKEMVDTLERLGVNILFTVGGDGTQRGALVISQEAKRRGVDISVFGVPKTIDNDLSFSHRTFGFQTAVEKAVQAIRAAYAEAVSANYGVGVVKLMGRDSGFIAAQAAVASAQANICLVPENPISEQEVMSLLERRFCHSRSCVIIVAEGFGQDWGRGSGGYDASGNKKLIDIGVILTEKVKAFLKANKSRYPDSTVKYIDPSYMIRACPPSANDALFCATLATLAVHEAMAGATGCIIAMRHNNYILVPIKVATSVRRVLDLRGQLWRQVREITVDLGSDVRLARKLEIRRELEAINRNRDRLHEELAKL
Method in brief: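 PFK-generated ADP was measured after 45 min at room temperature using ADP-Glo. The reaction contained 0.5 mM F6P and 0.1 mM ATP.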

[3] = Quantitative high throughput screen for delayed death inhibitors of the malarial parasite plastid, 96 hour incubation (AID 488745); further: nearly all actives have a fitted effect of over 70% in size; further: potency means the concentration at half of the fitted maximal effect
Method in brief: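 Luciferase-expressing P. falciparum, infected RBCs 2% Hct/0.1% parasitemia (final); 96 h cpd exposure, 37 C, 5% CO2; RPMI 1640 + 0.5% Albumax, bicarbonate, gentamycin. Readout: luminescence loss = growth inhibition.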

[4] = Quantitative high throughput screen for delayed death inhibitors of the malarial parasite plastid, 48 hour incubation (AID 488752); further: nearly all actives have a fitted effect of over 65% in size; further: potency means the concentration at half of the fitted maximal effect
Method in brief: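 Luciferase-expressing P. falciparum in RBCs, 2% Hct, 0.1% parasitemia final; RPMI 1640 + 0.5% Albumax; 48 h, 37 C, 5% CO2; luminescence readout, signal drop = growth inhibition.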

[5] = biological target: Thioredoxin reductase 1, cytoplasmic (Rattus norvegicus) (UniProt O89049); assay: qHTS Assay for Substrates of Mammalian Selenoprotein Thioredoxin Reductase 1 (TrxR1) (AID 488772);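 further: series mostly up to about 57 µM; 0% is about no effect; a drop in NADPH fluorescence below the no-compound background marks a TrxR1 substrate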
Chain of Thioredoxin reductase 1, cytoplasmic (Rattus norvegicus) (O89049 whole entry, looked up): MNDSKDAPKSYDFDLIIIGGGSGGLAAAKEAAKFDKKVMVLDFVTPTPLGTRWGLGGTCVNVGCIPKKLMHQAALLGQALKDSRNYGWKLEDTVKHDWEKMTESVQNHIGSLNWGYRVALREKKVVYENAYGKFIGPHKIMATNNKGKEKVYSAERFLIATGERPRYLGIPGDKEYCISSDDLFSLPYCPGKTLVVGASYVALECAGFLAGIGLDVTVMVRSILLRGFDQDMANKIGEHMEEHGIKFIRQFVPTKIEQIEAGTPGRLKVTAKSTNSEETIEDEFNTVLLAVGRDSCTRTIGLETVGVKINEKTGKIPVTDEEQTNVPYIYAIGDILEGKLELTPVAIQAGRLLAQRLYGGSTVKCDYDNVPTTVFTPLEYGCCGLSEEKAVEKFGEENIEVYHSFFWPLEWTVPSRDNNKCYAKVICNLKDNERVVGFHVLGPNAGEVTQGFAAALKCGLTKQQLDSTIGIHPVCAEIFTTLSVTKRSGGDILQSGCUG
Method in brief: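 In this dual-purpose format, potential substrates are identified from the first fluorescence read after selenite addition, not from the 8-minute delta. Rat enzyme is preincubated with NADPH and then with compound at ~22 deg C.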

[6] = biological target: Thioredoxin reductase 1, cytoplasmic (Rattus norvegicus) (UniProt O89049); assay: qHTS Assay for Inhibitors of Mammalian Selenoprotein Thioredoxin Reductase 1 (TrxR1) (AID 488773); conditions: Potency: inhibition;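 further: drop in NADPH fluorescence over an 8 min run after selenite addition; series mostly up to about 57 µM; on the % scale 0 is the no-effect control and ±100 the full control effect; nearly all actives have a fitted effect of over 40% in size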
Method in brief: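 Inhibition is scored from the loss of NADPH fluorescence between first and last reads of an 8-min kinetic run. Selenite (400 uM) was the substrate, added after 15 min compound preincubation at room temperature.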

[7] = biological target: Flap endonuclease 1 (Homo sapiens) (UniProt P39748); assay: qHTS Validation Assay for the Inhibitors of Human Flap endonuclease 1 (FEN1) (AID 488816); further: potency means the concentration at half of the fitted maximal effect
Chain of Flap endonuclease 1 (Homo sapiens) (P39748 whole entry, looked up): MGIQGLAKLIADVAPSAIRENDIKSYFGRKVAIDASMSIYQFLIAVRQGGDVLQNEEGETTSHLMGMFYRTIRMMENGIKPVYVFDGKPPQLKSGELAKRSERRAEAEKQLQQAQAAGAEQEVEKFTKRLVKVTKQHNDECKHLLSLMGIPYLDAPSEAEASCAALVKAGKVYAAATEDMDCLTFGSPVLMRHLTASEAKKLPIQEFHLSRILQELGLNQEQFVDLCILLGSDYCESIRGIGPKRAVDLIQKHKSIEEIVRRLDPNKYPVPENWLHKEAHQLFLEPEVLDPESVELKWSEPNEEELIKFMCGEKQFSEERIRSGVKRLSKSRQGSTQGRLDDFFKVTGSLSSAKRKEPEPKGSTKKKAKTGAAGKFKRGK
Method in brief: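 Steps: add FEN1 (10 nM reagent) or buffer only; pin compounds; hold 15 min at room temperature; start with substrate, 50 nM final; read at 0 and 15 min; correct, normalize and fit a four-parameter Hill curve.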

[8] = biological target: M-phase phosphoprotein 8 (Homo sapiens) (UniProt Q99549); assay: qHTS Validation Assay for Inhibitors for MPP8 Chromodomain Interactions with Methylated Histone Tails (AID 488949); further: nearly all actives have a fitted effect of over 55% in size; further: potency means the concentration at half of the fitted maximal effect
Chain of M-phase phosphoprotein 8 (Homo sapiens) (Q99549 whole entry, looked up): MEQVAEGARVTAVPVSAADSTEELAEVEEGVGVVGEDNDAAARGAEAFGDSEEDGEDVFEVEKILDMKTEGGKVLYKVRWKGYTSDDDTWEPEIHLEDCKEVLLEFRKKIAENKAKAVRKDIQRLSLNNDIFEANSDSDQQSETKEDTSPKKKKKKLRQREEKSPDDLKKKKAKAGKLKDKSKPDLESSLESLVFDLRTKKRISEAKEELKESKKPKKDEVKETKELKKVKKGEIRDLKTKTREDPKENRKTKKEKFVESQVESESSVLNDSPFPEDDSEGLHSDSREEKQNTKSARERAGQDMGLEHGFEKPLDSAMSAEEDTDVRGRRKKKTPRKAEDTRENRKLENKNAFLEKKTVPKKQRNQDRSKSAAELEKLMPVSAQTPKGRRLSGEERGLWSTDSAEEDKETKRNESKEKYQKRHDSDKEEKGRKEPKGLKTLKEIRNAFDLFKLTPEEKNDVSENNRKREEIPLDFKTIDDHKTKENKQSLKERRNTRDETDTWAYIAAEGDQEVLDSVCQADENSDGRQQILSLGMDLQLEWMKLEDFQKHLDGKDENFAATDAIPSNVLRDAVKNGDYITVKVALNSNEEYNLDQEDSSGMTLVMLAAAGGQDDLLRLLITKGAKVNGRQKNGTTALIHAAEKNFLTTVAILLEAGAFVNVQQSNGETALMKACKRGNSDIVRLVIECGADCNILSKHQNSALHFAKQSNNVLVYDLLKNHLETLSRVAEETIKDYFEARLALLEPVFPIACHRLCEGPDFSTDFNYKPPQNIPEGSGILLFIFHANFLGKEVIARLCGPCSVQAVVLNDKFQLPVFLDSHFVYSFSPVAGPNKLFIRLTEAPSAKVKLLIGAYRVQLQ
Method in brief: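 Chemiluminescent proximity assay: histidine-tag capture via nickel acceptor beads, biotin peptide via streptavidin donor beads. Protein and peptide each at 50 nM, pH 7.4, with 30 min incubations at room temperature for complex formation, compound exposure and bead binding.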

[9] = biological target: Chromobox protein homolog 1 (Homo sapiens) (UniProt P83916); assay: qHTS Validation Assay for Inhibitors of HP1-beta Chromodomain Interactions with Methylated Histone Tails (AID 488953); further: nearly all actives have a fitted effect of over 50% in size; further: potency means the concentration at half of the fitted maximal effect
Method in brief: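 AlphaScreen proximity readout: streptavidin donor and Ni-chelate acceptor beads, 10 ug/mL final, 30 min dark, RT. Complex of 50 nM HP1-beta and 50 nM b-H3(1-18)K9me3 formed 30 min, then compound-treated 30 min; PBS pH 7.4/0.01% Tween-20.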

[10] = biological target: Methanococcus maripaludis chaperonin (MmCpn) (UniProt Q6LX38); assay: High-Throughput Screening for Modulators of Cytosolic Chaperonin Activity: MmCpn Primary Screen (AID 488978); further: 0% is about no effect
Method in brief: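 HTRF readout (320 nm excitation, 590/665 nm emission) of ADP generated by 50 nM MmCpn hydrolysing 30 uM ATP during 10 min at 37C; compound preincubated 5 min RT.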

[11] = biological target: Transient receptor potential cation channel subfamily V member 1 (Homo sapiens) (UniProt Q8NER1); assay: HTS Assay for Compounds that Act as Enhancers of the Vanilloid Receptor 1 (AID 488979); further: 0% is about no effect
Method in brief: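 TRPV1-expressing cells loaded with Fluo-8 calcium dye; compounds added and calcium influx read kinetically for 3 min (agonist phase), then capsaicin at EC20 added and read 2 min more for enhancement. Fluorescence ex 480/em 520 nm.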

[12] = biological target: Thyrotropin receptor (Homo sapiens) (UniProt P16473); assay: qHTS Assay for Antagonists of the Thyroid Stimulating Hormone Receptor (AID 488980); further: series mostly up to about 58 µM; 0% is about no effect
Method in brief: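 Inhibition of TSH-stimulated cAMP accumulation was quantified by homogeneous time-resolved FRET in TSHR-transfected HEK293 cells. Agonist: TSH, 4 nM final (EC80).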

[13] = biological target: D(1A) dopamine receptor (Homo sapiens) (UniProt P21728); assay: HTS Assay for Allosteric Agonists of the Human D1 Dopamine Receptor: Primary Screen for Agonists (AID 488981); further: 0% is about no effect
Method in brief: (§1)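 Tetracycline-induced HEK293 T-REx cells force-coupled to calcium signalling were incubated overnight at 30 C and dye-loaded at room temperature. Calcium flux over 180 s after compound addition flagged agonists; a further 180 s read after EC20 dopamine flagged potentiators.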

[14] = biological target: D(1A) dopamine receptor (Homo sapiens) (UniProt P21728); assay: HTS Assay for Allosteric Agonists of the Human D1 Dopamine Receptor: Primary Screen for Potentiators (AID 488982); further: 0% is about no effect
Method in brief: as §1

[15] = biological target: D(1A) dopamine receptor (Homo sapiens) (UniProt P21728); assay: HTS Assay for Allosteric Agonists of the Human D1 Dopamine Receptor: Primary Screen for Antagonists (AID 488983);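 further: calcium flux response to an EC80 dopamine challenge measured with no-wash dye; nearly all actives have a fitted effect of over 65% in size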; further: potency means the concentration at half of the fitted maximal effect
Method in brief: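 Calcium flux readout, no-wash dye, inducible HEK293 T-REx D1 line (force-coupled). Compound added after 10 s baseline, 180 s kinetic read; then dopamine at EC80, further 180 s read.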

[16] = Validation screen for small molecules that induce genotoxicity in human embryonic kidney (HEK293T) cells expressing luciferase-tagged ELG1 (AID 493106); further: 0% is about no effect
Method in brief: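 qHTS format; 2,000 HEK293T ELG1-luc cells/well; 23 nL compound via pin tool; 16 hr, 37 °C/5% CO2; ONE-Glo, 30 min RT; luminescence read.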

[17] = biological target: ATPase family AAA domain-containing protein 5 (Homo sapiens) (UniProt Q96QE3); assay: Validation screen for small molecules that inhibit ELG1-dependent DNA repair in human embryonic kidney (HEK293T) cells expressing luciferase-tagged ELG1 (AID 493107); further: nearly all actives have a fitted effect of over 70% in size; further: potency means the concentration at half of the fitted maximal effect
Chain of ATPase family AAA domain-containing protein 5 (Homo sapiens) (Q96QE3 whole entry, looked up, the tested form may be a part): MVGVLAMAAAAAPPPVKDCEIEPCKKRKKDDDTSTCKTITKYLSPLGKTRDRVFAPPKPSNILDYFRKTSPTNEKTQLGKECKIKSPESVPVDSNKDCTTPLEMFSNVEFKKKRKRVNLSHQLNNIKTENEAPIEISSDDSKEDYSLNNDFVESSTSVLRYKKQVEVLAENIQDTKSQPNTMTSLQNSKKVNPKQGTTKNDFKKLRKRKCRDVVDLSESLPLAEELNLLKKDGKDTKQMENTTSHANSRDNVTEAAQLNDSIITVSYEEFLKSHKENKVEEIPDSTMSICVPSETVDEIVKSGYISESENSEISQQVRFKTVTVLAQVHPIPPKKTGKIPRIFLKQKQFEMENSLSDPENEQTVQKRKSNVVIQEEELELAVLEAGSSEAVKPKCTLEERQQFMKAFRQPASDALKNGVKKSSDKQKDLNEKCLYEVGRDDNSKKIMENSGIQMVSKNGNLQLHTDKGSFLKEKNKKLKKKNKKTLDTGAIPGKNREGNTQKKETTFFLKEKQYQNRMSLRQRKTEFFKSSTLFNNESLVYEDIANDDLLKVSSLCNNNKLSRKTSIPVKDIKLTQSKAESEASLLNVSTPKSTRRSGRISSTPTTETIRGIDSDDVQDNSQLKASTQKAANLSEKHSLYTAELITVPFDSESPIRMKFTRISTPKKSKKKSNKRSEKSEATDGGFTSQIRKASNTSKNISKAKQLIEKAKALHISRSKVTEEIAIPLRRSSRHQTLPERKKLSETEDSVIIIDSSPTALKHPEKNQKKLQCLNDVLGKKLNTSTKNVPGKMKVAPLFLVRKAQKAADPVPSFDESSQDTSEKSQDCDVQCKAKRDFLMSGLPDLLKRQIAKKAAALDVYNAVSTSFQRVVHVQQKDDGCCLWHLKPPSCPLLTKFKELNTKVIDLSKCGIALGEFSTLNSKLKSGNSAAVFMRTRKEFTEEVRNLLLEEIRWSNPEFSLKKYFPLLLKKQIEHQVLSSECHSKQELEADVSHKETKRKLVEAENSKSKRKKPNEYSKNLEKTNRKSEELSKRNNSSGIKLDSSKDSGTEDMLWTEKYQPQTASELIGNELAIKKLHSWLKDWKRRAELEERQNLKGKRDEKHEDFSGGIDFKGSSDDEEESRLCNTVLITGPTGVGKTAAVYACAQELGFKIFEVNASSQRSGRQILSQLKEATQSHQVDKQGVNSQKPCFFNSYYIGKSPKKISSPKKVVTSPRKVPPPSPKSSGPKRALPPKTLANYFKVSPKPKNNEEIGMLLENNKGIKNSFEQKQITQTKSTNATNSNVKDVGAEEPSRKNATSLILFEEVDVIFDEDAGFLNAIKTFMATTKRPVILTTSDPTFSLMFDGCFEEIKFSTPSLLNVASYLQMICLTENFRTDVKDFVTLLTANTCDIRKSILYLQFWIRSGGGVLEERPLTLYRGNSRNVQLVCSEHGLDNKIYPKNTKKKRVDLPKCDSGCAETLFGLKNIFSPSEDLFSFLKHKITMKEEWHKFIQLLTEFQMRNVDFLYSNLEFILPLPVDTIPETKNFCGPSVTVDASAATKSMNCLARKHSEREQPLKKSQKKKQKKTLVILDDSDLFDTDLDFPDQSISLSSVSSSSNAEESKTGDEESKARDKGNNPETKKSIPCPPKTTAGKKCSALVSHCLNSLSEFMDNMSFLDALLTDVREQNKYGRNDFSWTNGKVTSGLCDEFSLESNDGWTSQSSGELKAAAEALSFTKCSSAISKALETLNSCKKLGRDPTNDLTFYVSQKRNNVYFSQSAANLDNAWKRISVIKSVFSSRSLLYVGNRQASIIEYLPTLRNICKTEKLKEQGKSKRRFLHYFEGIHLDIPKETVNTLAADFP
Method in brief: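 ELG1-luciferase HEK293T reporter; 5-fluorouridine + compound/DMSO, 16 hr, 37 °C, 5% CO2; ONE-Glo 30 min RT; luminescence read, qHTS format.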

[18] = biological target: Thyrotropin-releasing hormone receptor (Homo sapiens) (UniProt P34981); assay: qHTS for Small Molecule Agonists and Allosteric Enhancers of Human TRH Receptor: Validation Screen for Agonists (AID 493127;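 active means calcium activation more than 3 SD above the typical response in the agonist read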;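 further: intracellular calcium rise by fluo-8 fluorescence before TRH EC20 addition; 0% is about no effect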); conditions: TRH receptor agonist cell assay; at 2 µM; stronger effect = higher value
Chain of Thyrotropin-releasing hormone receptor (Homo sapiens) (P34981 whole entry, looked up): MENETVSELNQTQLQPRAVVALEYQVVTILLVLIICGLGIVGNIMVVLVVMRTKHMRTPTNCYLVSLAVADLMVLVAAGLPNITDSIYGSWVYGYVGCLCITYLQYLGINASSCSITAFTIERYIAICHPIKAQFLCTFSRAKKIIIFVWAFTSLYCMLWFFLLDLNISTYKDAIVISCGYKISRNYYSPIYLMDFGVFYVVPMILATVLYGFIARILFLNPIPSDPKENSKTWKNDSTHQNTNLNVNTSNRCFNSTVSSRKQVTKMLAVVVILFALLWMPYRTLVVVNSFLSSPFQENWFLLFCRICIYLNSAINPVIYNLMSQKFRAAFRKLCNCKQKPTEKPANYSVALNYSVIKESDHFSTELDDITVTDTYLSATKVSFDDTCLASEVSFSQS
Method in brief: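 Read-out: intracellular calcium release measured kinetically by FDSS (fluo-8, ex 480/em 530 nm), 1 reading/s after a 10-cycle baseline. TRHR cells, 2000/well, cultured 18 h at 33.5C, dye-loaded at room temp. Compound-evoked positive calcium signal flags agonists.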

O=[N+]([O-])c1cccc2cn[nH]c12
inactive: outcome [1] | Potency [2] | Potency [3] | Potency [4] | outcome [5] | Potency [6] | Potency [7] | Potency [8] | Potency [9] | outcome [10] | outcome [11] | outcome [12] | Potency [13] | Potency [14] | Potency [15] | Potency [16] | Potency [17] | activation [18] 0.5%

O=C(O)C1=CC(=C(c2ccc(O)c(C(=O)O)c2)c2ccc(O)c(C(=O)O)c2)C=CC1=O
active: Potency [2] 60.1 nM | Potency [7] 134 nM | Potency [8] 178 nM and 238 nM | Potency [9] 199 nM
inactive: outcome [1] | Potency [3] | Potency [4] | outcome [5] | Potency [6] | outcome [10] | outcome [11] | outcome [12] | Potency [13] | Potency [14] | Potency [15] | Potency [16] | activation [18] 1%

NCC(O)(CS(=O)(=O)O)c1ccc(Cl)cc1 (centres undefined)
inactive: outcome [1] | Potency [2] | Potency [3] | Potency [4] | outcome [5] | Potency [6] | Potency [7] | outcome [10] | outcome [11] | outcome [12] | Potency [13] | Potency [15] | Potency [16] | Potency [17] | activation [18] 0.25%

CC[C@@H]1Cc2cc(O)ccc2C2=C1c1ccc(O)cc1C[C@H]2CC
35.5 µM (active) and inactive: Potency [8]
active: Potency [4] 13100 nM | Potency [9] 31600 nM
inactive: outcome [1] | Potency [2] | Potency [3] | outcome [5] | Potency [6] | Potency [7] | outcome [10] | outcome [11] | outcome [12] | Potency [13] | Potency [16] | activation [18] 6.69%

Clc1nccc2c1ccc1ccccc12
inactive: outcome [1] | Potency [2] | Potency [3] | Potency [4] | outcome [5] | Potency [6] | Potency [7] | Potency [8] | Potency [9] | outcome [10] | outcome [11] | outcome [12] | Potency [13] | Potency [14] | Potency [15] | Potency [16] | Potency [17] | activation [18] -6.94%

CNCCNS(=O)(=O)c1cccc2cnccc12
active: Potency [17] 9200 nM
inactive: outcome [1] | Potency [2] | Potency [3] | Potency [4] | outcome [5] | Potency [6] | Potency [7] | Potency [8] | outcome [10] | outcome [11] | outcome [12] | Potency [13] | Potency [14] | Potency [15] | Potency [16] | activation [18] 1.44%

C#CCn1c(=O)c2c(ncn2C)n(C)c1=O
inactive: outcome [1] | Potency [2] | Potency [3] | Potency [4] | outcome [5] | Potency [6] | Potency [7] | Potency [8] | Potency [9] | outcome [10] | outcome [11] | outcome [12] | Potency [13] | Potency [15] | Potency [16] | Potency [17] | activation [18] 0.938%

CCCCC[C@H](CC(=O)NO)C(=O)N[C@H](C(=O)N1CCC[C@H]1CO)C(C)C
active: Potency [3] 1170 nM | Potency [4] 2940 nM
inactive: outcome [1] | Potency [2] | outcome [5] | Potency [6] | Potency [7] | Potency [9] | outcome [10] | outcome [11] | outcome [12] | Potency [13] | Potency [14] | Potency [16] | activation [18] -2.88%

O=c1onc2n1-c1cc(Br)ccc1OC2
inactive: outcome [1] | Potency [2] | Potency [3] | Potency [4] | outcome [5] | Potency [6] | Potency [7] | Potency [8] | outcome [10] | outcome [11] | outcome [12] | Potency [13] | Potency [14] | Potency [15] | Potency [16] | Potency [17] | activation [18] 1.75%

COc1ccc(CCN(C)CCc2ccc(OC)c(OC)c2)cc1OC
inactive: outcome [1] | Potency [2] | Potency [3] | Potency [4] | outcome [5] | Potency [6] | Potency [7] | Potency [8] | Potency [9] | outcome [10] | outcome [11] | outcome [12] | Potency [14] | Potency [15] | Potency [16] | Potency [17] | activation [18] -4.19%

CN(C)CCC(c1ccc(Br)cc1)c1ccccn1 (centres undefined)
inactive: outcome [1] | Potency [2] | Potency [3] | Potency [4] | outcome [5] | Potency [6] | Potency [7] | Potency [8] | Potency [9] | outcome [10] | outcome [11] | Potency [13] | Potency [14] | Potency [15] | Potency [16]

N[C@H](C(=O)O)[C@H]1C[C@@H]1C(=O)O
inactive: outcome [1] | Potency [2] | Potency [3] | Potency [4] | outcome [5] | Potency [6] | Potency [7] | Potency [8] | Potency [9] | outcome [10] | outcome [11] | outcome [12] | Potency [13] | Potency [15] | Potency [16] | Potency [17] | activation [18] 0.812%

CC(N)=NCCCC[C@@H](N)C(=O)O
inactive: outcome [1] | Potency [2] | Potency [3] | Potency [4] | outcome [5] | Potency [6] | Potency [7] | Potency [8] | Potency [9] | outcome [10] | outcome [11] | outcome [12] | Potency [13] | Potency [14] | Potency [15] | Potency [16] | Potency [17] | activation [18] 1.31%

NC(=O)c1ccccc1
inactive: outcome [1] | Potency [2] | Potency [3] | Potency [4] | outcome [5] | Potency [6] | Potency [7] | Potency [9] | outcome [10] | outcome [11] | outcome [12] | Potency [13] | Potency [14] | Potency [16] | Potency [17] | activation [18] 0.25%

Cc1ccc2c(c1)C(N1CCN(C)CC1)=Nc1cccnc1N2
active: Potency [15] 4470 nM
inactive: outcome [1] | Potency [2] | Potency [3] | Potency [4] | outcome [5] | Potency [6] | Potency [7] | Potency [8] | outcome [10] | outcome [11] | outcome [12] | Potency [13] | Potency [14] | Potency [16] | activation [18] -0.312%

CCCn1c(=O)c2[nH]c(-c3ccc(S(=O)(=O)O)cc3)nc2n(CCC)c1=O
inactive: outcome [1] | Potency [2] | Potency [3] | Potency [4] | outcome [5] | Potency [6] | Potency [7] | Potency [8] | outcome [10] | outcome [11] | outcome [12] | Potency [14] | Potency [15] | Potency [16] | Potency [17] | activation [18] 0.688%
